In article PMC4336329 (PLoS ONE, 2015):
Out of some 310,000 compounds screened, about 14,000 (4.5%) showed an effect of 50% or more. Effects have a minus sign here. For the sample, strong results were picked, then their nearest neighbours and some compounds at random.

Each compound was assayed against human ether-à-go-go-related gene (hERG) potassium channel (human, UniProt Q12809) (assay: primary screen, population patch clamp on CHO cells stably expressing hERG; higher = less effect of the substance).
Chain of human ether-à-go-go-related gene (hERG) potassium channel (Q12809 whole entry, looked up): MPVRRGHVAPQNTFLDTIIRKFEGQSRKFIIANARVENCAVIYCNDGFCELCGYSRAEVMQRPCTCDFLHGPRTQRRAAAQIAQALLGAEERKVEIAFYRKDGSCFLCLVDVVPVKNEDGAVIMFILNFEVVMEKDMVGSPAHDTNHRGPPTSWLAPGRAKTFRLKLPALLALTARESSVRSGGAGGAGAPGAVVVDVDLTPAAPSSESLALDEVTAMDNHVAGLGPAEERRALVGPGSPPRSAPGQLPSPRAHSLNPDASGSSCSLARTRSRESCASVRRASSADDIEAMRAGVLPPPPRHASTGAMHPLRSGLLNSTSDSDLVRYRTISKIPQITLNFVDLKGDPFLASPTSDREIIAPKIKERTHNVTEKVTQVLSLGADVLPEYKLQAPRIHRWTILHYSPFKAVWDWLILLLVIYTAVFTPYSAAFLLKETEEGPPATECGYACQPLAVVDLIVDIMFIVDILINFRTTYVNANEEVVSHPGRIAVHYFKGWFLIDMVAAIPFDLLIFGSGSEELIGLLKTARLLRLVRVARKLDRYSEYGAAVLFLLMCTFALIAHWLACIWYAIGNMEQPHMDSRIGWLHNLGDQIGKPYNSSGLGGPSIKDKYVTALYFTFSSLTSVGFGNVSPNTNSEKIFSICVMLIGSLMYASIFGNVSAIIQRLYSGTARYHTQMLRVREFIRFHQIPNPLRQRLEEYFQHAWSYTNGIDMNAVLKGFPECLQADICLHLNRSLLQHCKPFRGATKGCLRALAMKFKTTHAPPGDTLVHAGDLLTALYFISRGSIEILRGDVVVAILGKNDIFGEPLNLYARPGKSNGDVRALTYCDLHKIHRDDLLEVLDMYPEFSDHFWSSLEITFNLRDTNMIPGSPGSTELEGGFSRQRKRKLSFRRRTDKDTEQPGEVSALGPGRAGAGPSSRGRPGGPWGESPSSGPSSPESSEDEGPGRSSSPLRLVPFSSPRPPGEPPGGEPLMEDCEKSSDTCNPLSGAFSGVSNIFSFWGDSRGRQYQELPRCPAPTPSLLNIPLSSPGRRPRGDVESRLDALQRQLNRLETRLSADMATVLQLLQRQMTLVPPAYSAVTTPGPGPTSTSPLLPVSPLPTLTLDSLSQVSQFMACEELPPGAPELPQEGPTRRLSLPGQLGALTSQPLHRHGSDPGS
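Also: peak tail current of the secondary pulse compared with the same well before compound.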

Compound | hERG current change (%, negative = inhibition) at 10uM
Cc1c(C(O)CN2CCN(Cc3ccc4c(c3)OCO4)CC2)c2ccccc2n1C (stereo not drawn) | -75.6%
CN(CCn1ccnc1)Cc1cn(-c2ccccc2)nc1-c1ccc2c(c1)OCO2 | -62.9%
CCCc1cc(=O)[nH]c(SCC(=O)c2c(N)n(C3CC3)c(=O)[nH]c2=O)n1 | 6.85%
CCC(C(=O)N1CC2(C)CC1CC(C)(C)C2)N1C(=O)c2ccccc2C1=O (stereo not drawn) | -18.3%
COc1ccc(NC(=O)CN(C)C(=O)c2ccc3c(c2)NC(=O)CS3)cc1 | -10.2%
CCOC(=O)N1CCC(n2c(SCC(=O)NCCc3ccc(S(N)(=O)=O)cc3)nc3ccccc3c2=O)CC1 | 21%
CC(=O)c1ccc(NC(=O)C(C)OC(=O)c2ccc(NS(=O)(=O)c3ccc(F)c(F)c3)cc2)cc1 (stereo not drawn) | -6.98%
Cc1nn(C(=O)c2ccco2)c(C)c1Sc1ccc(Br)cc1 | -4.64%
COc1ccc(Cl)cc1S(=O)(=O)N(C)CC(=O)NCc1ccccn1 | 17.8%
COc1ccc(CCN(C)C(=O)c2ccc(COc3ccccc3)o2)cc1OC | -3.91%
Cc1ncsc1C(=O)N1N=C2/C(=C/c3ccccc3)CCCC2C1c1ccccc1 (stereo not drawn) | -0.298%
NNC(=O)c1ccc(Cn2cc(Cl)cn2)o1 | 15.6%
CCOC(=O)CSc1nc2sc3c(c2c(=O)n1-c1ccc(OC)cc1)CCN(C)C3 | -5.76%
COC(=O)CCC(=O)OC1(C)C(=O)C2=CN(C3CCCC3)C(c3ccc(OC)cc3)=CC2=C(Br)C1=O (stereo not drawn) | -52.6%
CSCCC(NC(=O)COc1ccccc1)C(=O)N(C)Cc1ccc(F)cc1 (stereo not drawn) | -50.3%
COC(=O)[C@@]1(Cc2ccc(OC)cc2)[C@H]2c3cc(C(=O)N4CCCC4)n(C[C@H](O)CO)c3C[C@H]2CN1C(=O)c1ccccc1 | -1.32%
NC(=O)COn1c(SCC(N)=O)nc2ccccc2c1=O | 19.3%
O=C(CN(C(=O)CCC(=O)Nc1ccccn1)c1ccc(F)cc1)NCc1ccco1 | 14.2%
O=C(/C=C/c1ccc(Cl)cc1)NC1CC2CCC1C2 (stereo not drawn) | -53.1%
COc1ccccc1CNC(=O)COC(=O)c1cc(C)oc1C | 0.456%
O=C(/C=C/c1cccc([N+](=O)[O-])c1)NCCSCc1ccco1 | -29.5%
Nc1c(Cl)cc(C(=O)c2c3ccc([N+](=O)[O-])cc3[n+]([O-])n2CCC[NH3+])cc1Cl.O=C([O-])C(F)(F)F | -43.5%

Compound | hERG current change (%, negative = inhibition) at 10uM
COc1ccc(C(=O)C[n+]2ccc3c(c2)nc(-c2ccccc2)n3C)cc1.[Br-] | -1.44%
CCN(CC(=O)Nc1ccc(OC)cc1)C(=O)COc1cccc2c1OC(C)(C)C2 | -14.1%
O=c1c2ccccc2nc2c3ccccc3c(NCc3cccnc3)nn12 | -25.5%
CNCC(=O)Nc1ccc(Cl)c(C(F)(F)F)c1 | 17.6%
CC(C)OC(=O)Nc1ccc2c(c1)N(C(=O)CCN(C)C)c1ccccc1CC2.Cl | -20.8%
COC(=O)[C@H](C)NC(=O)Nc1cc(OC)ccc1OC | -8.76%
CCCCN(CC)CCNC(=O)c1cn(C)c(=O)c2c1c1ccccc1n2C | -24.6%
COc1ccc(CN2CCC(n3nccc3NC(=O)C3CC3)CC2)c(Cl)c1OC | -39.2%
O=C(COc1cccc(Cl)c1)NCc1ccccc1 | 18.9%
CCCCC[C@H](O)/C=C/C1=C(CCCCCCC(=O)O)C(=O)CC1 | 17.9%
OCCN(CCCn1c(C(F)(F)F)nc2ccccc21)c1nc(CN2CCCCC2)cs1 | -19%
O=C(CC1SC(=Nc2ccc(OC(F)F)cc2)N(CCN2CCOCC2)C1=O)Nc1ccc(F)cc1F (stereo not drawn) | -82.9%
O=C(COC(=O)c1ccc2c(c1)OCO2)Nc1ccccc1F | 11.8%
COCC1CCCN(C(=O)c2ccc3oc(CCCc4ccccc4)nc3c2)C1 (stereo not drawn) | -16.2%
Cc1ccc(NC(=O)C(=O)NCCN2CCN(C(=O)C(c3ccccc3)c3ccccc3)CC2)cc1 | -9.93%
COc1ccc(N2CCN(CC(O)COCCOc3ccc(Br)cc3)CC2)cc1.Cl (stereo not drawn) | -69.1%
O=C(CCc1nnc2ccc(N3CCC4(CC3)OCCO4)nn12)N1CCCCC1 | 16.7%
OC1=C(O)c2nc3ccccc3nc21 | -1.17%
COC(=O)c1ccc(NS(=O)(=O)c2ccc(-c3cc(C)no3)s2)cc1 | 10.5%
N=c1c(C(=O)NCC2CCCO2)cc2c(=O)n3ccccc3nc2n1Cc1ccc(F)cc1 (stereo not drawn) | -80%
Cc1cc(C)cc(NC(=S)N2CCC(N(C)CC3CCCO3)CC2)c1 (stereo not drawn) | -52%
CC(C)(C)C(=O)Nc1ccccc1N1CCN(C(=O)c2ccc(Cl)cc2)CC1 | -48.2%

Compound | hERG current change (%, negative = inhibition) at 10uM
O=c1c2ccc(Cl)cc2[nH]c(=S)n1CCCN1CCOCC1 | -22.6%
COCC(=O)OCC(=O)N1N=C(c2ccc(Cl)cc2)CC1c1ccco1 (stereo not drawn) | -28.1%
Cc1ccc(CSCC(=O)N2CCOCC2)cc1 | 8.89%
CCN1CCN(c2nc3c(C)cccn3c(=O)c2/C=C(\C#N)S(=O)(=O)c2ccccc2)CC1 | -15.7%
C=CCNc1scc(-c2ccccc2)[n+]1CC=C.[Br-] | -21.4%
O=C(COc1ccccc1)OC(C(=O)c1ccccc1)c1ccccc1 (stereo not drawn) | 16.5%
CCCCP(=O)(CCCC)Cc1ccccc1 | 15.3%
CCC1Oc2ccccc2N(CC(=O)NCCCN2CCN(c3ccc(OC)cc3)CC2)C1=O (stereo not drawn) | -50.4%
[Br-].c1ccc(Cn2c(-c3ccccc3)c[n+]3c2SCCC3)cc1 | -70.9%
Cc1ccc(C(C)C)c(OCCCn2ccnc2C)c1.O=C(O)C(=O)O | -63.8%
Cn1c(CCNC(=O)c2ccccc2F)nnc1SCC(=O)Nc1ccccc1F | 3.44%
CCOC(=O)CCc1c(C(=O)OCC)[nH]c(CC)c1C(=O)OCc1ccccc1 | -17.2%
CC(C)Cn1c(N)c(C(=O)NCCN2CCOCC2)c2nc3ccccc3nc21 | -72.7%
O=C(NCCCN1CCCCC1)C1(S(=O)(=O)c2ccc(Cl)cc2)CC1 | -32.3%
Cn1ccc(C(=O)Nc2ccc3c(c2)OCCO3)n1 | 21.9%
O=C(CSc1nnc(-c2ccc(F)cc2)o1)Nc1ccc(S(=O)(=O)N2CCCC2)cc1 | -2.73%
O=C(CCCOc1ccccc1)Nc1ccc(Br)cc1 | 22.3%
COc1cc(-c2csc(N3CCOCC3)n2)cc(OC)c1OC | 13.3%
C=CCSc1nnc(COc2ccc(=O)n(-c3ccccc3)n2)n1CC | -2.15%
CC(C)(C)n1nnnc1C(c1ccc2ncccc2c1)N1CCSCC1 (stereo not drawn) | -18.1%
Cc1cccc(-n2c(C)cc(C)c(C#N)c2=O)c1 | 7.18%
COc1ccc(N2CCN(C(=O)C(NC(=O)c3c(F)cccc3F)C(C)C)CC2)cc1 (stereo not drawn) | 10.5%

Compound | hERG current change (%, negative = inhibition) at 10uM
CCCN(CCC)C(=S)Nc1cc(C(=O)OC)ccc1C(=O)OC | -38.2%
Cc1ccc(S(=O)(=O)c2nc(C)c3c(n2)CCC3)cc1 | 3.61%
CN(CC(=O)Nc1ccc(F)cc1)C(=O)COC(=O)C1CCN(c2ccc(C(F)(F)F)cn2)CC1 | -65.5%
O=C(O)CC1OCC=C2CN3CCC45C6=CC(=O)C(=O)C([N+](=O)[O-])=C6NC4C1C2CC35 (stereo not drawn) | 10.1%
Fc1ccc(NC(=S)N/N=C/c2cccc(Br)c2)c(F)c1 | 3.9%
CCCNC(=O)C(Cc1cccc(OC)c1)NC(=O)c1ccc(C#N)cc1 (stereo not drawn) | -7.8%
CC(=O)Nc1ccc(S(=O)(=O)NCc2nnnn2-c2ccc(F)cc2)cc1 | 3.41%
Cc1nnc(SCCn2c(N3CCCC(C)C3)nc3c2c(=O)n(C)c(=O)n3C)s1 (stereo not drawn) | -5.21%
Cc1cc2nc3n(c2cc1C)CC1CC(C(=O)NCc2cccc(C(F)(F)F)c2)N(C)C31 (stereo not drawn) | -66.7%
O=C(O)C(=O)O.c1ccc(COc2ccc(OCCCNC3CCCC3)cc2)cc1 | -57.1%
CCOc1cc(CNCCc2ccc(S(N)(=O)=O)cc2)ccc1OCc1ccccc1.Cl | -55.9%
N/C(Cc1ccc([N+](=O)[O-])cc1)=N\OC(=O)C1CCCCC1 | -3.44%
CCOC(=O)c1[nH]c(C)c(C(=O)OCC(=O)N(C)C2CCS(=O)(=O)C2)c1C (stereo not drawn) | 29%
C/C=C/c1ccc(OCC(=O)Nc2cc(S(=O)(=O)N3CCOCC3)ccc2N2CCCC2)c(OC)c1 | 3.81%
CC(Oc1ccccc1)C(=O)NC1CCN(Cc2ccccc2)CC1 (stereo not drawn) | -26.8%
CC(C)NCCCCOc1cccc(Br)c1.O=C(O)C(=O)O | -25.8%
O=C(/C=C/c1ccco1)Nc1ccc(Oc2ccc(Cl)cc2)cc1 | 16.1%
COc1ccc(N2CCN(C(CNC(=O)Oc3ccccc3)c3cccnc3)CC2)cc1 (stereo not drawn) | -27.5%
CCOc1ncccc1C(=O)Nc1cc(S(=O)(=O)N2CCCCC2)ccc1Cl | 20.5%
O=C(Nc1nnc(Cc2ccccc2)s1)Nc1ccccc1F | 11.1%
CCOC(=O)C1(Cc2cccc(OC)c2)CCN(Cc2ccc3c(c2)OCCO3)CC1 | -38%
